Measurements published in PubChem BioAssay (Tox21).
Values joined by “and” are separate entries in the source; they are usually repeats but may differ in a detail not shown here. Identical values can stand only once. Records with an inconclusive call do not appear. Where a call stands in place of a potency, no number is given. More than one record can exist for a structure, and the calls need not agree. Active and inactive are the calls of the source. Unless noted, the call rests on the fitted dose curve; in most records, active means well fitted curve in the direction sought with a large enough effect in the repeat runs; inconclusive means weak or mixed curves; inactive means no such curve, though single readings can be large; an effect the other way counts as inactive or inconclusive.

How the values were obtained:
[1] = qHTS assay to identify aromatase inhibitors - cell viability counter screen (AID 743084);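 further: cells stimulated with testosterone during compound exposure; nearly all actives have a fitted effect of over 55% in size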
[2] = target: Aryl hydrocarbon receptor (Homo sapiens) (UniProt P35869); assay: qHTS assay to identify small molecule that activate the aryl hydrocarbon receptor (AhR) signaling pathway (AID 743085); further: nearly all actives have a fitted effect of over 15% in size; further: potency means the concentration at half of the fitted maximal effect;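 on activation: HG2L7.5c1 human HepG2 liver cells with stably integrated DRE-driven firefly reporter; series mostly up to about 70 µM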
In short: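 Luminescence (ONE-Glo) from a dioxin-responsive-element luciferase reporter in HG2L7.5c1 HepG2 cells after 24 hr compound exposure at 37C; viability measured by CellTiter-Fluor fluorescence beforehand.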

[3] = qHTS assay to identify small molecule that activate the aryl hydrocarbon receptor (AhR) signaling pathway - cell viability counter screen (AID 743086);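 further: HepG2 liver cells carrying the AhR DRE luciferase reporter; series mostly up to about 70 µM; nearly all actives have a fitted effect of over 45% in size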
In short: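 HepG2-AhR-luc (HG2L7.5c1) cells, 4000/well, were preincubated 5 h at 37C, exposed to compound in qHTS format for 24 hr at 37C, then given CellTiter-Fluor for 30 min; viability was read as fluorescence in the reporter wells.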

[4] = target: Peroxisome proliferator-activated receptor gamma (Homo sapiens) (UniProt P37231); assay: qHTS assay to identify small molecule agonists of the peroxisome proliferator-activated receptor gamma (PPARg) signaling pathway (AID 743094; active means well fitted activation curve with a large enough effect in the signal ratio in the repeat runs, not every such curve was filed as active; the % refers to the signal ratio)
In short: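 Fluorescence-based beta-lactamase readout in HEK293H PPARg UAS-bla cells after 17 h compound exposure (37C) and 1 h B/G FRET substrate incubation at room temperature.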

[5] = target: Peroxisome proliferator-activated receptor gamma (Homo sapiens) (UniProt P37231); assay: qHTS assay to identify small molecule antagonists of the peroxisome proliferator-activated receptor gamma (PPARg) signaling pathway (AID 743191; calls by dose curve; further: series mostly up to about 63 µM; nearly all actives have a fitted effect of over 30% in size)
In short: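 GeneBLAzer PPARg UAS-bla HEK293H cells carrying a UAS-driven beta-lactamase reporter were plated at 3000 cells/well, preincubated 5 h at 37C, then given compound for 17 h at 37C; LiveBLAzer B/G FRET substrate was read after 1 h at room temperature.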

[6] = qHTS assay to identify small molecule antagonists of the peroxisome proliferator-activated receptor gamma (PPARg) signaling pathway - cell viability counter screen (AID 743194); further: nearly all actives have a fitted effect of over 55% in size
In short: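 PPARg-UAS-bla HEK293H cells were plated, rested 5 h at 37 C, then treated with compounds plus rosiglitazone (50 nM final) for 17 h at 37 C; viability was then read by CellTiter-Glo luminescence after 30 min at room temperature.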

[7] = qHTS assay for small molecule agonists of the antioxidant response element (ARE) signaling pathway (AID 743202; active means well fitted activation curve with a large enough effect in the signal ratio in the repeat runs, not every such curve was filed as active; the % refers to the signal ratio)
In short: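 Steps: seed ARE-bla HepG2 cells (2,000/well); incubate 5 h at 37 C; add compounds by pin tool; incubate 16 h at 37 C; add FRET substrate; read fluorescence after 2 h at RT.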

[8] = qHTS assay for small molecule agonists of the antioxidant response element (ARE) signaling pathway - cell viability counter screen (AID 743203; calls by dose curve; further: nearly all actives have a fitted effect of over 55% in size)
In short: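 Parallel cytotoxicity read-out for the ARE-bla screen: HepG2 reporter cells, 16 hrs with compounds, then CellTiter-Glo luminescence.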

[9] = qHTS assay for small molecule activators of the heat shock response signaling pathway - cell viability counter screen (AID 743209); further: nearly all actives have a fitted effect of over 50% in size
In short: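 To flag cytotoxic compounds, HSE-bla HeLa cells plated at 1500 cells/well were dosed for 5 h at 37 C, followed by the reporter FRET read and then CellTiter-Glo, with luminescence recorded 30 min after reagent addition.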

[10] = qHTS assay for small molecule activators of the heat shock response signaling pathway (AID 743210; active means well fitted activation curve with a large enough effect in the signal ratio in the repeat runs, with a control signal flat, not every such curve was filed as active; the % refers to the signal ratio;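 further: HeLa cells with beta-lactamase reporter driven by heat shock elements; series mostly up to about 63 µM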)
In short: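 Activation of heat shock element-controlled beta-lactamase expression is measured in HeLa cells by LiveBLAzer FRET fluorescence, with compound exposure lasting 5 h at 37 C and substrate loading 2.5 h at room temperature.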

[11] = qHTS assay to identify small molecule agonists of the peroxisome proliferator-activated receptor delta (PPARd) signaling pathway - cell viability counter screen (AID 743211); further: nearly all actives have a fitted effect of over 55% in size
In short: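 Viability was measured as CellTiter-Glo luminescence (30 min, room temperature) in the same wells as the beta-lactamase readout. GeneBLAzer PPARd UAS-bla HEK293H cells received compound after 5 h plating and were incubated 17 h at 37 C.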

[12] = target: Peroxisome proliferator-activated receptor delta (Homo sapiens) (UniProt Q03181); assay: qHTS assay to identify small molecule agonists of the peroxisome proliferator-activated receptor delta (PPARd) signaling pathway (AID 743212; calls by dose curve)
In short: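 Cells expressing a UAS-driven beta-lactamase reporter (PPARd-bla HEK293H) were given test compounds after a 5 h settle and kept at 37 C. Reporter activity was then measured as FRET fluorescence using LiveBLAzer B/G substrate.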

[13] = qHTS assay to identify small molecule antagonists of the peroxisome proliferator-activated receptor delta (PPARd) signaling pathway - cell viability counter screen (AID 743213); further: nearly all actives have a fitted effect of over 50% in size
In short: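 Agonist-stimulated (L165041, 300 nM final) HEK293H PPARd UAS-bla cells are exposed to compounds for 17 h at 37 C, and ATP-based luminescence (CellTiter-Glo) from the same wells reports cytotoxicity.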

[14] = target: Peroxisome proliferator-activated receptor delta (Homo sapiens) (UniProt Q03181); assay: qHTS assay to identify small molecule antagonists of the peroxisome proliferator-activated receptor delta (PPARd) signaling pathway (AID 743215; active means well fitted inhibition curve with a large enough effect in the signal ratio in the repeat runs, not every such curve was filed as active; the % refers to the signal ratio; further: series mostly up to about 62 µM)
In short: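 Screen format: qHTS, antagonist mode. HEK293H PPARd-bla cells received compound and 300 nM L165041 (final), 17 h, 37 C. Beta-lactamase detected via FRET substrate fluorescence, 2 h, room temperature.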

[15] = target: Bile acid receptor (Homo sapiens) (UniProt Q96RI1); assay: qHTS assay to identify small molecule antagonists of the farnesoid-X-receptor (FXR) signaling pathway (AID 743217; active means well fitted inhibition curve with a large enough effect in the signal ratio in the repeat runs, not every such curve was filed as active; the % refers to the signal ratio)
In short: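 Quantitative HTS, beta-lactamase reporter format: FXR-UAS-bla HEK 293T cells co-treated 16 h at 37 °C with compounds and 50 uM final chenodeoxycholic acid, then read by B/G FRET fluorescence.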

[16] = qHTS assay to identify small molecule agonists of the farnesoid-X-receptor (FXR) signaling pathway - cell viability counter screen (AID 743218); further: nearly all actives have a fitted effect of over 45% in size
In short: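 Same-well cytotoxicity check on FXR-UAS-bla HEK 293T cells: 5 h attachment, 16 h compound at 37 C, CellTiter-Glo luminescence read at room temperature after 30 min.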

[17] = target: Bile acid receptor (Homo sapiens) (UniProt Q96RI1); assay: qHTS assay to identify small molecule agonists of the farnesoid-X-receptor (FXR) signaling pathway (AID 743220; active means well fitted activation curve with a large enough effect in the signal ratio in the repeat runs, not every such curve was filed as active; the % refers to the signal ratio)
In short: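 FXR-UAS-bla HEK 293T cells carrying a UAS-driven beta-lactamase reporter were plated for 5 h at 37C/5% CO2, then exposed to DMSO-dissolved Tox21 10K compounds for 16 h at 37C. A LiveBLAzer B/G FRET substrate was loaded for 2 h at room temperature before fluorescence reading.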

[18] = qHTS assay to identify small molecule antagonists of the farnesoid-X-receptor (FXR) signaling pathway - cell viability counter screen (AID 743221; active means well fitted cell-killing curve with a large enough effect in the repeat runs, not every such curve was filed as active; further: nearly all actives have a fitted effect of over 50% in size)
In short: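 Cytotoxicity counter screen run in the FXR-bla reporter wells: HEK 293T cells exposed to compound with 50 uM (final) chenodeoxycholic acid for 16 h, 37 C, then viability measured by CellTiter-Glo luminescence after 30 min, room temperature.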

[19] = target: Vitamin D3 receptor (Homo sapiens) (UniProt P11473); assay: qHTS assay to identify small molecule agonists of the vitamin D receptor (VDR) signaling pathway (AID 743222; calls by dose curve)
In short: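 Using LiveBLAzer B/G FRET detection, agonism was scored in VDR-bla cells exposed overnight (16 h, 37C) to DMSO-dissolved compounds; substrate incubation was 2 h at room temperature.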

[20] = target: Vitamin D3 receptor (Homo sapiens) (UniProt P11473); assay: qHTS assay to identify small molecule antagonists of the vitamin D receptor (VDR) signaling pathway (AID 743223; active means well fitted inhibition curve with a large enough effect in the signal ratio in the repeat runs, not every such curve was filed as active; the % refers to the signal ratio)
In short: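 Antagonist mode: compound added to VDR-bla cells alongside agonist 1alpha,25-dihydroxyvitamin D3 (3 nM final), incubation 16 h at 37C. Read-out is LiveBLAzer FRET fluorescence, 2 h at room temperature.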

Sequence of Bile acid receptor (Homo sapiens) (Q96RI1 whole entry, looked up): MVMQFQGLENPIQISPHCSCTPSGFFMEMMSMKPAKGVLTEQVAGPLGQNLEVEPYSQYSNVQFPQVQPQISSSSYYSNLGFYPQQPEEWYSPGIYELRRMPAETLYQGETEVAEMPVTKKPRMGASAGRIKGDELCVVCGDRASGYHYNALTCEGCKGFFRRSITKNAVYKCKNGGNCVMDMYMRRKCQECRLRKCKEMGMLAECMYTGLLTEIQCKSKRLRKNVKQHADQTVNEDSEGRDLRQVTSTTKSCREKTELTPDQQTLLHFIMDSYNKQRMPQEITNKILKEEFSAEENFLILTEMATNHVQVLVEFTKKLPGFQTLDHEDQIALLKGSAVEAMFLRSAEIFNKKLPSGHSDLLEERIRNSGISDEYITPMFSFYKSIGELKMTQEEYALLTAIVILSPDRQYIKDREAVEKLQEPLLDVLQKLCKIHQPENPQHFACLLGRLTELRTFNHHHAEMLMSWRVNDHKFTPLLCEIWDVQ
Sequence of Aryl hydrocarbon receptor (Homo sapiens) (P35869 whole entry, looked up): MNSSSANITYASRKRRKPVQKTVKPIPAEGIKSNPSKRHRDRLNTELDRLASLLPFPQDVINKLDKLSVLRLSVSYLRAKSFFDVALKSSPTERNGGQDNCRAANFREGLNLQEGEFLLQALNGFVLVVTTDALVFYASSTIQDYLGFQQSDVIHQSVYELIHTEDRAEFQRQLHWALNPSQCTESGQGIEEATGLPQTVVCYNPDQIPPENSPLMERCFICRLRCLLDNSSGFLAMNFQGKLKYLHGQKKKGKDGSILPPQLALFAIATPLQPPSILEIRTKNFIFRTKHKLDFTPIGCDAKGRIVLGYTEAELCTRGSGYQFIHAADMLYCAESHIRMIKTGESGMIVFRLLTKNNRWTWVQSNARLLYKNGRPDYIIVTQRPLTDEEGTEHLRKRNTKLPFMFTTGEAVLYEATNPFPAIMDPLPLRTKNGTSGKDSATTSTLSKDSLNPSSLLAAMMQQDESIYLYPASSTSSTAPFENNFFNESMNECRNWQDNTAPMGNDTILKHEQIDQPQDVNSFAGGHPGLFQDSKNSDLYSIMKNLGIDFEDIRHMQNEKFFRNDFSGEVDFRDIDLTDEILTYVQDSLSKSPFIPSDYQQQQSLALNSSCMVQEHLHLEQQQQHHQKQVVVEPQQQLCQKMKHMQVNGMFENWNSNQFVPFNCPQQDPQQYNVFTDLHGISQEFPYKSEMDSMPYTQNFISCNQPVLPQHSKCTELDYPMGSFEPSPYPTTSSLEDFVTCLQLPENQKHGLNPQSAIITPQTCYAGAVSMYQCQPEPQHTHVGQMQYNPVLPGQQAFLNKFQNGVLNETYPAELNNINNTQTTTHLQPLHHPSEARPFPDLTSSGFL
Sequence of Peroxisome proliferator-activated receptor gamma (Homo sapiens) (P37231 whole entry, looked up): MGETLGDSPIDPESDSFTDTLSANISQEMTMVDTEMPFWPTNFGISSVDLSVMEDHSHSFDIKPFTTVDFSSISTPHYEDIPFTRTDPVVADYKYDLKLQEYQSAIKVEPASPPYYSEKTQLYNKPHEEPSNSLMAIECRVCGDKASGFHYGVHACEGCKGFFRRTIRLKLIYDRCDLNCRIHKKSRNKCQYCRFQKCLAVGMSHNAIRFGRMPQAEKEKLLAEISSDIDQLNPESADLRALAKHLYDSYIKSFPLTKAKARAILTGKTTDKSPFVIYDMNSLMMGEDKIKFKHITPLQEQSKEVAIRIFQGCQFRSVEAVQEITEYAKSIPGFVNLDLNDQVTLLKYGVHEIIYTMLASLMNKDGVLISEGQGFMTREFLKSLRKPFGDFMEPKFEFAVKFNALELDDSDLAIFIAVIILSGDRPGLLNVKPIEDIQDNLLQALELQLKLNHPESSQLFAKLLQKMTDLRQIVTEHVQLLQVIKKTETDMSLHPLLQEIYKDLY
Sequence of Peroxisome proliferator-activated receptor delta (Homo sapiens) (Q03181 whole entry, looked up): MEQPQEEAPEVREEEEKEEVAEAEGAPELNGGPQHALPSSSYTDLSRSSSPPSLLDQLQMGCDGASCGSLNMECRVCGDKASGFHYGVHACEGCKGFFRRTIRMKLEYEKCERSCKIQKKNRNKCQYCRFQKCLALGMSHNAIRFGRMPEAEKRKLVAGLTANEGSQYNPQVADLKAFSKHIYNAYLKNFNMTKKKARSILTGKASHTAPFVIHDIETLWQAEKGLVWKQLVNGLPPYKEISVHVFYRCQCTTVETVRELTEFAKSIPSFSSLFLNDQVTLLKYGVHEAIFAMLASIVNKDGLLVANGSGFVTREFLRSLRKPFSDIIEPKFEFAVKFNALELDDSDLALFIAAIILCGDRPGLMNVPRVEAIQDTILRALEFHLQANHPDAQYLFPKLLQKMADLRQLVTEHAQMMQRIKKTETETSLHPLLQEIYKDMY
Sequence of Vitamin D3 receptor (Homo sapiens) (P11473 whole entry, looked up): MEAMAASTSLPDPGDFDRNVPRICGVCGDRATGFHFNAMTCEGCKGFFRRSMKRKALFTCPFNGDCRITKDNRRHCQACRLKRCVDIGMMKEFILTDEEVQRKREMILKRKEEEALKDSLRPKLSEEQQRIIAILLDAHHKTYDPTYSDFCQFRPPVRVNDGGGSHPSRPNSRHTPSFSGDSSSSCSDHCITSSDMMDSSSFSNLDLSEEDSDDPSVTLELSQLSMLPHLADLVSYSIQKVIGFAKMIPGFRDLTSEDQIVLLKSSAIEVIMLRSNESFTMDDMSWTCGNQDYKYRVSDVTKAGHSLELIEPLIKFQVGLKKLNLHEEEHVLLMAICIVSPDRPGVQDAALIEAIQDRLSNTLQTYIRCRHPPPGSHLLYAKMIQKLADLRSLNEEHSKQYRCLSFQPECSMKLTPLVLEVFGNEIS

| SMILES | Potency [1] | Potency [2] | outcome [3] | outcome [4] | Potency [5] | outcome [6] | Potency [7] | Potency [8] | Potency [9] | Potency [10] | Potency [11] | outcome [12] | outcome [13] | outcome [14] | outcome [15] | Potency [16] | outcome [17] | Potency [18] | outcome [19] | outcome [20] |
| --- | --- | --- | --- | --- | --- | --- | --- | --- | --- | --- | --- | --- | --- | --- | --- | --- | --- | --- | --- | --- |
| Nc1ncc([N+](=O)[O-])s1 | inactive | inactive | inactive | inactive | inactive | inactive | inactive | inactive | inactive | inactive | inactive | inactive | inactive | inactive | inactive | inactive | inactive | inactive | inactive | inactive |
| CC(=O)C1CCOC1=O (stereo not drawn) | inactive | inactive | inactive | inactive | inactive | inactive | inactive | inactive | inactive | inactive | inactive | inactive | inactive | inactive | inactive | inactive | inactive | inactive | inactive | inactive |
| Cc1cccc(N)c1C | inactive | inactive and 48.6 µM (active) | inactive | inactive | inactive | inactive | inactive | inactive | inactive | inactive | inactive | inactive | inactive | inactive | inactive | inactive | inactive | inactive | inactive | inactive |
| CCSC(=O)N1CCCCCC1 | inactive | inactive | inactive | inactive | inactive | inactive | inactive | inactive | inactive | inactive | inactive | inactive | inactive | inactive |  | inactive |  | inactive | inactive | inactive |
| ClC(Cl)c1ccccc1 | inactive | inactive | inactive | inactive | inactive | inactive | inactive | inactive | inactive | inactive | inactive | inactive | inactive | inactive |  | inactive |  | inactive | inactive | inactive |
| CN(C)C(=O)Cl | inactive | inactive | inactive | inactive | inactive | inactive | inactive | inactive | inactive | inactive | inactive | inactive | inactive | inactive |  | inactive |  | inactive | inactive | inactive |
| CCCCC(CC)C(=O)Cl (stereo not drawn) | inactive | inactive | inactive | inactive | inactive | inactive | inactive | inactive | inactive | inactive | inactive | inactive | inactive | inactive | inactive | inactive | inactive | inactive |  |  |
| O=[N+]([O-])c1cc([As](=O)(O)O)ccc1O | inactive | inactive | inactive | inactive | inactive | inactive | inactive | inactive | inactive | inactive | inactive | inactive | inactive | inactive |  | inactive |  | inactive | inactive | inactive |
| OCc1ccco1 | inactive | inactive | inactive | inactive | inactive | inactive | inactive | inactive | inactive | inactive | inactive | inactive | inactive | inactive | inactive | inactive | inactive | inactive | inactive | inactive |
| Cc1cccc(C)c1NC(=O)CN1CCCC1=O | inactive | inactive | inactive | inactive | inactive | inactive | inactive | inactive | inactive |  | inactive | inactive | inactive | inactive | inactive | inactive | inactive | inactive |  |  |
| CC(C)c1cccc(C(C)C)c1O | inactive | inactive | inactive | inactive | inactive | inactive | inactive | inactive | inactive | inactive | inactive | inactive | inactive | inactive |  | inactive |  | inactive | inactive | inactive |
| COP(=S)(OC)SCN1C(=O)c2ccccc2C1=O | inactive | inactive | inactive | inactive | inactive | inactive | inactive | inactive | inactive | inactive | inactive | inactive | inactive | inactive | inactive | inactive | inactive | inactive |  |  |
| C=C(C)C(=O)OCC(CC)CCCC (stereo not drawn) | inactive | inactive | inactive | inactive | inactive | inactive | inactive | inactive | inactive | inactive | inactive |  | inactive |  |  | inactive |  | inactive | inactive | inactive |
| Cc1ccc(N)cc1 | inactive | 24.5 µM (active) and inactive and 61.1 µM (active) | inactive | inactive | inactive | inactive | inactive | inactive | inactive | inactive | inactive |  | inactive |  |  | inactive |  | inactive |  |  |
